Measured values taken from PubChem BioAssay.
Measured potencies and affinities stand elsewhere. Inconclusive results are not listed. A number with no mark means an inactive call. Active and inactive are the calls of the source. No rule for the calls is given here.

assay: non-specific cell cytotoxicity, dose response, cytotoxicity control for PAX8 inhibitor project, plate reader, dry powder samples (AID 743021); settings: cell line, non-specific cytotoxicity counter-screen; series mostly up to 35 µM; activity change, negative = cytotoxicity: at the top concentration

SMILES	activity change, negative = cytotoxicity	outcome
O=C(Nc1ccc(F)cc1)N1CCCCN2[C@@H](CO)[C@@H](c3ccc(C#Cc4ccccc4)cc3)[C@@H]2C1	-27.8%	–
C[C@H](CO)N1C[C@H](C)[C@@H](CN(C)Cc2ccc(Cl)c(Cl)c2)Oc2ccc(NS(=O)(=O)c3ccccc3)cc2CC1=O	12.2%	–
CN(C)CCN(C(=O)/C=C/c1cccs1)c1nc2c(F)cc(F)cc2s1	5.08%	–
CN1c2ccc(-c3ccccc3)cc2[C@H]2[C@H](CCN2C(=O)NC2CCCCC2)[C@@H]1CO	-4.26%	–
C[C@@H]1CCCCO[C@H](CN(C)C(=O)Cc2ccccc2)[C@@H](C)CN([C@@H](C)CO)C(=O)c2cc(NC(=O)Nc3ccc(C(F)(F)F)cc3)ccc2O1	-2.7%	–
C[C@@H]1CN([C@H](C)CO)C(=O)c2cc(NC(=O)Nc3ccccc3)ccc2O[C@@H](C)CCCCO[C@@H]1CN(C)Cc1ccc(C(F)(F)F)cc1	-18.4%	–
COc1ccc(-c2cnc3c(NC=O)cc(-c4cccc(NS(C)(=O)=O)c4)cn23)cc1OC	19.2%	–
Cc1ccc(S(=O)(=O)Nc2ccc3c(c2)C(=O)N([C@@H](C)CO)C[C@@H](C)[C@H](CN(C)Cc2ccc(C(F)(F)F)cc2)OCCCC[C@H](C)O3)cc1	-2.98%	–
C[C@@H]1CN([C@H](C)CO)C(=O)c2cc(NC(=O)Nc3ccc(C(F)(F)F)cc3)ccc2O[C@@H](C)CCCCO[C@@H]1CN(C)C(=O)c1ccccc1	-12.8%	–
COc1cc(/C=C2\SC(=S)N(CCC(=O)N3CCCCC3)C2=O)cc(OC)c1OC	–	inactive
O=C1/C(=C/c2ccccc2F)SC(=S)N1CC(=O)N1CCCCC1c1cccnc1 (stereo not drawn)	32.7%	–
CC(=O)Nc1ccc(S(=O)(=O)c2ccnc3cc(Cl)ccc23)cc1	21.8%	–
Cc1nc(SCC(=O)Nc2nc3ccccc3s2)c(C#N)c(C)c1C	-21.6%	–
Cc1noc(C)c1S(=O)(=O)Nc1ccc2c(c1)C(=O)N([C@H](C)CO)C[C@H](C)[C@@H](CN(C)C(=O)Nc1ccc(C(F)(F)F)cc1)OCCCC[C@H](C)O2	-4.33%	–
Cc1ccc(S(=O)(=O)Nc2ccc3c(c2)nc(CCN2CCCC2)n3C)cc1	–	inactive
Cc1ccc(S(=O)(=O)N(C)C[C@@H]2Oc3cc(C#Cc4ccncc4)ccc3S(=O)(=O)N([C@H](C)CO)C[C@@H]2C)cc1	7.15%	–
COc1ccc(S(=O)(=O)Nc2ccc3c(c2)C(=O)N([C@H](C)CO)C[C@H](C)[C@H](CN(C)Cc2ccc(C(F)(F)F)cc2)OCCCC[C@H](C)O3)cc1	2.13%	–

SMILES	activity change, negative = cytotoxicity	outcome
Cc1ccc(-c2csc(NC3OC(=O)c4ccccc43)n2)cc1 (stereo not drawn)	-3.57%	–
O=C(/C=C/c1ccccc1)Nc1cccc(C(=O)O)c1	1.47%	–
C[C@H]1CCCCO[C@H](CN(C)C(=O)C2CCCCC2)[C@@H](C)CN([C@@H](C)CO)C(=O)c2cc(NC(=O)Nc3ccc(F)cc3)ccc2O1	17.6%	–
C[C@H](CO)N1C[C@H](C)[C@@H](CN(C)C(=O)C2CCCCC2)OCCCC[C@H](C)Oc2ccc(NS(=O)(=O)c3ccc(Cl)cc3)cc2C1=O	-8.96%	–
Cc1ccc2cccc(NS(=O)(=O)c3ccccc3)c2n1	-6.89%	–
COc1cccc2c1C(=O)c1c(O)c3c(c(O)c1C2=O)C[C@@](O)(C(=O)CO)C[C@@H]3O[C@H]1C[C@H](N)[C@H](O)[C@H](C)O1	22.1% [at 16 µM]	–
C[C@@H]1CN([C@H](C)CO)C(=O)c2cc(NC(=O)NC3CCCCC3)ccc2O[C@@H](C)CCCCO[C@H]1CN(C)Cc1ccc(C(F)(F)F)cc1	-32.4%	–
Cc1ccc(S(=O)(=O)N(C)C[C@@H]2Oc3cc(C#Cc4ccncc4)ccc3S(=O)(=O)N([C@H](C)CO)C[C@H]2C)cc1	2.94%	–
Cc1cccc(/C=C(\c2nc3ccccc3[nH]2)S(=O)(=O)c2ccccc2)c1	51.2%	–
COc1cc2c(c(OC)c1OC)-c1ccc(OC)c(=O)cc1[C@@H](NC(C)=O)CC2	22.1%	–
Cc1ccccc1S(=O)(=O)N1CC[C@@H]2[C@H](CO)Nc3ccc(-c4cccc(F)c4)cc3[C@@H]21	-11%	–
COc1ccccc1C#Cc1ccc2c(c1)O[C@H](CN(C)Cc1cccnc1)[C@H](C)CN([C@@H](C)CO)S2(=O)=O	-13.4%	–
Cc1cc(C)c2sc(NNC(=O)c3ccc(S(=O)(=O)N4CCc5ccccc5C4)cc3)nc2c1	–	inactive
O=C(NCCc1ccccc1)c1ccc2c(c1)OCCCO2	14.6%	–
C[C@@H]1CCCCO[C@H](CN(C)Cc2ccc(C(F)(F)F)cc2)[C@H](C)CN([C@@H](C)CO)C(=O)c2cc(NS(=O)(=O)c3ccc(F)cc3)ccc2O1	-12.5%	–
Cc1cc(NC(=O)CCCS(=O)(=O)c2nc(-c3cccs3)cc(C(F)(F)F)n2)no1	31.6% [at 16 µM]	–

assay: IGROV1 ovarian cancer cell cytotoxicity, dose response, PAX8 inhibitor project, plate reader, dry powder samples (AID 743043); settings: series mostly up to 35 µM; activity change, negative = cytotoxicity: at the top concentration;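 also: more negative means fewer viable cells or more cytotoxicity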

SMILES	activity change, negative = cytotoxicity
C[C@H](CO)N1C[C@H](C)[C@@H](CN(C)Cc2ccc(Cl)c(Cl)c2)Oc2ccc(NS(=O)(=O)c3ccccc3)cc2CC1=O	-14.1%
COc1ccc(S(=O)(=O)N(C)C[C@H]2OCCCC[C@H](C)Oc3ccc(NS(=O)(=O)c4ccc(F)cc4)cc3C(=O)N([C@@H](C)CO)C[C@@H]2C)cc1	-14.5%
CN1c2ccc(-c3ccccc3)cc2[C@H]2[C@H](CCN2C(=O)NC2CCCCC2)[C@@H]1CO	-18.2%
C[C@@H]1CCCCO[C@H](CN(C)C(=O)Cc2ccccc2)[C@@H](C)CN([C@@H](C)CO)C(=O)c2cc(NC(=O)Nc3ccc(C(F)(F)F)cc3)ccc2O1	0.091%
Cc1ccc(S(=O)(=O)Nc2ccc3c(c2)C(=O)N([C@@H](C)CO)C[C@@H](C)[C@H](CN(C)Cc2ccc(C(F)(F)F)cc2)OCCCC[C@H](C)O3)cc1	0.173%
C[C@@H]1CN([C@H](C)CO)C(=O)c2cc(NC(=O)Nc3ccc(C(F)(F)F)cc3)ccc2O[C@@H](C)CCCCO[C@@H]1CN(C)C(=O)c1ccccc1	-28.5%
O=C1/C(=C/c2ccccc2F)SC(=S)N1CC(=O)N1CCCCC1c1cccnc1 (stereo not drawn)	20.1% [at 50 µM]
Cc1noc(C)c1S(=O)(=O)Nc1ccc2c(c1)C(=O)N([C@H](C)CO)C[C@H](C)[C@@H](CN(C)C(=O)Nc1ccc(C(F)(F)F)cc1)OCCCC[C@H](C)O2	-3.74%
Cc1ccc(S(=O)(=O)Nc2ccc3c(c2)nc(CCN2CCCC2)n3C)cc1	19% [at 50 µM]
Cc1ccc(S(=O)(=O)N(C)C[C@@H]2Oc3cc(C#Cc4ccncc4)ccc3S(=O)(=O)N([C@H](C)CO)C[C@@H]2C)cc1	-26.8%
COc1ccc(S(=O)(=O)Nc2ccc3c(c2)C(=O)N([C@H](C)CO)C[C@H](C)[C@H](CN(C)Cc2ccc(C(F)(F)F)cc2)OCCCC[C@H](C)O3)cc1	-28.4%
Cc1ccc(-c2csc(NC3OC(=O)c4ccccc43)n2)cc1 (stereo not drawn)	7.94% [at 50 µM]
C[C@H](CO)N1C[C@H](C)[C@@H](CN(C)C(=O)C2CCCCC2)OCCCC[C@H](C)Oc2ccc(NS(=O)(=O)c3ccc(Cl)cc3)cc2C1=O	-15.8%
COc1ccc(CN(C)C[C@H]2OCCCC[C@@H](C)Oc3ccc(NC(=O)Nc4ccc(F)cc4)cc3C(=O)N([C@@H](C)CO)C[C@@H]2C)cc1	-33%
Cc1ccc(S(=O)(=O)N(C)C[C@@H]2Oc3cc(C#Cc4ccncc4)ccc3S(=O)(=O)N([C@H](C)CO)C[C@H]2C)cc1	-14.2%
Cc1ccc(S(=O)(=O)Nc2ccc3c(c2)CC(=O)N([C@@H](C)CO)C[C@H](C)[C@@H](CN(C)C(=O)Nc2ccc(C(F)(F)F)cc2)O3)cc1	7.53%
CO[C@@H]1CN(C)C(=O)c2cc(NC(=O)c3ccc(-c4ccccc4)cc3)ccc2OC[C@H](C)NC[C@H]1C	-20% [at 30 µM]
Cc1ccccc1S(=O)(=O)N1CC[C@@H]2[C@H](CO)Nc3ccc(-c4cccc(F)c4)cc3[C@@H]21	-11.3%
COc1ccccc1C#Cc1ccc2c(c1)O[C@H](CN(C)Cc1cccnc1)[C@H](C)CN([C@@H](C)CO)S2(=O)=O	-4.39%
CC(C)CC#Cc1ccc2c(c1)O[C@H](CN(C)Cc1ccc(C(=O)O)cc1)[C@@H](C)CN([C@H](C)CO)S2(=O)=O	16.5%
